# In the supplement of paper PMC9877034:
# Structures can show the parent of a compound that is named as a salt. The full ranking holds about 1,000 compounds; the median of “cFRET/donor change relative to DMSO, normalised to beta-lapachone positive control (supercomplex I-IV assembly)” is about 0.18, and the lowest 2% start at about -1. Many of the other results were omitted from the sample, so the lowest values are more common in it than they were.
# System: C2C12 (NDUFB8-AcGFP / COX8A-DsRed-Monomer FRET reporter)
# Test: cFRET/donor change relative to DMSO, normalised to beta-lapachone positive control (supercomplex I-IV assembly) (fraction of beta-lapachone effect); higher = more respiratory supercomplex assembly
# Conditions: 40 µM; 24 h
# Description: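 Cells were treated with 40 uM compound for 24 h and imaged on an IN Cell Analyzer 6000. Corrected FRET was divided by donor signal (cFRET/donor) and measured in two replicate experiments. The score is (mean cFRET/donor of compound - mean DMSO) / (mean beta-lapachone 40 uM - mean DMSO). Compounds flagged for prominent cell death, abnormal morphology or decreased cell number were excluded.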
row,Compound,cFRET/donor change
1,O=C1CCCC(=O)C1C(=O)c1ccc(C(F)(F)F)cc1[N+](=O)[O-] [Nitisinone],0.0147
2,N=c1ccn2c(n1)O[C@H]1[C@H](O)[C@@H](CO)O[C@H]12 [Ancitabine hydrochloride],-0.0397
3,CCCCCc1ccc(/C=C/C(=O)Nc2cc(Cl)ccc2C(=O)O)cc1,0.0865
4,O=C(Nc1ccccc1C(=O)NC1CCCCNC1=O)c1cc2ccccc2s1 (stereo not given),0.384
5,CN1Cc2c(N)cccc2C(c2ccccc2)C1 (stereo not given) [Nomifensine maleate],-0.996
6,COC(=O)C1=C(C)NC(C)=C(C(=O)OC2CCCN(Cc3ccccc3)C2)C1c1cccc([N+](=O)[O-])c1 (stereo not given) [Benidipine hydrochloride],0.367
7,Cc1cc(Nc2ncc3cc(-c4c(Cl)cccc4Cl)c(=O)n(C)c3n2)ccc1F,-0.253
8,COc1ccc(/C=C/c2nc(NCCCN(C)C)c3ccccc3n2)cc1,0.418
9,N[C@H](C(=O)O)[C@H](O)c1ccc(O)c(O)c1,0.419
10,"Cn1c(=O)c2[nH]c(C3CCCC3)nc2n(C)c1=O [8-Cyclopentyl-1,3-dimethylxanthine]",0.158
11,COc1cc(/C=C/C(=O)N2CCC=CC2=O)cc(OC)c1OC [Piperlongumine],-0.315
12,NS(=O)(=O)c1cc2c(cc1Cl)N=CNS2(=O)=O [Chlorothiazide],0.223
13,CCCCCCCCCCCCCCCC(=O)OC[C@H](COP(=O)(O)OCCNC(=O)[C@H](C)NC(=O)CC[C@@H](NC(=O)[C@H](C)NC(=O)[C@@H](C)O[C@H]1[C@H](O)[C@@H](CO)OC(O)[C@@H]1NC(C)=O)C(N)=O)OC(=O)CCCCCCCCCCCCCCC (stereo not given in full) [Mifamurtide],-0.0931
14,CN(C)CCC(c1ccc(Br)cc1)c1ccccn1 (racemic) [(±)-Brompheniramine maleate],0.0175
15,Cc1nc(C#Cc2cccnc2)cs1 [MTEP hydrochloride],0.691
16,CC(C)c1c(C(=O)Nc2ccccc2)c(-c2ccccc2)c(-c2ccc(F)cc2)n1CC[C@@H](O)C[C@@H](O)CC(=O)O [Atorvastatin calcium salt trihydrate],-0.0539
17,CC1(C2CCCC2)Cc2cc(OCC(=O)O)c(Cl)c(Cl)c2C1=O (stereo not given),0.0296
18,NS(=O)(=O)c1nn2cc(-c3ccccc3)nc2s1,-0.298
19,Oc1cc2c(c(Cl)c1O)CCNCC2c1ccccc1 (racemic) [(±)-6-Chloro-PB hydrobromide],2.85
20,COc1cc2nc(N(C)CCCNC(=O)C3CCCO3)nc(N)c2cc1OC (stereo not given) [Alfuzosin hydrochloride],0.0541
21,CN1C2CCCC1CC(NC(=O)c1nn(C)c3ccccc13)C2 (stereo not given) [Granisetron hydrochloride],0.333
22,O=C1CCC(c2ccc(-n3ccnc3)cc2)=NN1 [Imazodan],0.0699
23,Nc1nc2c(c(=O)[nH]1)C[C@@H](CCc1ccc(C(=O)N[C@@H](CCC(=O)O)C(=O)O)cc1)CN2 [Lometrexol hydrate],-0.284
24,O=C(c1ccc(OCCCc2c[nH]cn2)cc1)C1CC1 [Ciproxifan hydrochloride],0.224
25,CCCc1nn(C)c2c(=O)[nH]c(-c3cc(S(=O)(=O)N4CCN(C)CC4)ccc3OCC)nc12 [Sildenafil citrate salt],0.123

row,Compound,cFRET/donor change
1,COCCOc1cc2nc[nH]c(=O)c2cc1OCCOC,0.343
2,COc1cc(Nc2c(C#N)cnc3cc(OCCCN4CCN(C)CC4)c(OC)cc23)c(Cl)cc1Cl [Bosutinib],0.241
3,COc1ccc(CCn2nnnc2C2(c3ccc(C)cc3)CC2)cc1 [Mephetyl tetrazole],0.388
4,"CCN1CCCC1CNC(=O)c1cc(S(N)(=O)=O)ccc1OC (single isomer, unassigned; (-)) [(-)-Sulpiride]",0.312
5,CCN(c1nc(N)c(C(=O)NC(=N)N)nc1Cl)C(C)C [5-(N-Ethyl-N-isopropyl)amiloride],-1.88
6,O=C(O)COCCN1CCN(C(c2ccccc2)c2ccc(Cl)cc2)CC1 (stereo not given) [Cetirizine dihydrochloride],0.511
7,O=C(O[C@@H]1C[C@@H]2C[C@H]3C[C@H](C1)N2CC3=O)c1c[nH]c2ccccc12 [Dolasetron mesylate hydrate],0.115
8,COc1cccc2c1[C@@H]1CN(CCCCn3c(=O)[nH]c4c(sc5ncc(-c6ccccc6)nc54)c3=O)C[C@@H]1CO2 [Fiduxosin hydrochloride],-1.25
9,C[C@]12CC[C@@H]3c4ccc(O)cc4C[C@@H](CCCCCCCCC[S+]([O-])CCCC(F)(F)C(F)(F)F)[C@H]3[C@@H]1CC[C@@H]2O (stereo not given in full) [Fulvestrant],0.0846
10,CC(NCCc1ccc(O)cc1)C(O)c1ccc(O)cc1 (stereo not given) [Ritodrine hydrochloride],-0.0849
11,CCOC(=O)c1ccc(C#Cc2ccc3c(c2)C(C)(C)CCS3)nc1 [Tazarotene],0.454
12,CCCCS(=O)(=O)N[C@@H](Cc1ccc(OCCCCC2CCNCC2)cc1)C(=O)O [Tirofiban hydrochloride monohydrate],0.174
13,O=c1[nH]c(=O)n(C2CCCO2)cc1F (stereo not given) [Tegafur],0.268
14,Cc1cccc(-c2[nH]ncc2-c2ccc3ncccc3n2)n1,0.0385
15,CC[C@H]1OC(=O)[C@H](C)[C@@H](O[C@H]2C[C@@](C)(OC)[C@@H](O)[C@H](C)O2)[C@H](C)[C@@H](O[C@@H]2O[C@H](C)C[C@H](NC)[C@H]2O)[C@](C)(O)C[C@@H](C)CN(C)[C@H](C)[C@@H](O)[C@]1(C)O,0.325
16,CCN(CC)CCCCNc1ncc2cc(-c3c(Cl)cccc3Cl)c(NC(=O)NC(C)(C)C)nc2n1,0.403
17,CCN(CC)C(C)CN1c2ccccc2Sc2ccccc21 (stereo not given) [Ethopropazine hydrochloride],-0.00468
18,Cc1cc2c(cc1Cl)N(C(=O)Nc1ccc(Oc3cccnc3C)nc1)CC2,-1.37
19,CC(=O)/C=C1/C(=O)N(C)c2ccccc21 [Supercinnamaldehyde],0.0218
20,O=c1n(CCCN2CCN(c3cccc(Cl)c3)CC2)nc2ccccn12 [Trazodone hydrochloride],0.586
21,CN1[C@@H]2CC[C@H]1CC(OC(=O)c1c[nH]c3ccccc13)C2 (stereo not given in full) [3-Tropanyl-indole-3-carboxylate hydrochloride],0.435
22,CC(C)(C)c1cc(/C=C(\C#N)C(N)=S)cc(C(C)(C)C)c1O [Tyrphostin AG 879],-2.01
23,COc1ccc(S(=O)(=O)Nc2nc(-c3cccc([N+](=O)[O-])c3)cs2)cc1OC,0.458
24,Cn1c(=O)c(-c2c(Cl)cccc2Cl)cc2cnc(Nc3ccc(N4CCOCC4)cc3)nc21,-0.227
25,"COC1=C(OC)C(=O)c2ccccc2C1=O [2,3-Dimethoxy-1,4-naphthoquinone]",0.433
